In all, about 5,500 compounds went through this assay and about 2,000 (36%) were called active. Roughly 18% stayed inconclusive and do not appear here. This is one part of the list. Unmarked numbers belong to inactive results. Cut-off read from the data, not from the text of the source: active = normalized growth mostly below about 0.91 (no sharp cut-off); inconclusive = no clear call, values can overlap the other calls; inactive = mostly above about 0.92. Where a SMILES comes first, the peptide text is derived from it.
Test: chemical genetic growth profiling, strain panel (AID 1159580);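 note: tested at 20 µM; growth read once vehicle control cultures reached saturation at 30 °C; 1 = growth at the plate median or of vehicle wells; lower values mean less growth of the strain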
Settings: growth OD
[1] = S. cerevisiae deletion strains, locus YHR030C, strain SLT2, active compounds read low
[2] = S. cerevisiae deletion strains, locus YGR078C, strain PAC10, active compounds read low
[3] = S. cerevisiae deletion strains, locus YGR229C, strain SMI1, active compounds read low
[4] = S. cerevisiae deletion strains, locus YJR075W, strain HOC1, active compounds read low
[5] = S. cerevisiae deletion strains, locus YNL322C, strain KRE1, active compounds read low
[6] = S. cerevisiae deletion strains, locus YPL241C, strain CIN2, active compounds read low

## COC(=O)[C@H](Cc1ccccc1)NC(=O)[C@@H](N)CC(=O)O (H-Asp-Phe-OMe)
S. cerevisiae deletion strains, locus YAL021C, strain ccr4, active compounds read low
  normalized growth: 1.01
S. cerevisiae deletion strains, locus YAL026C, strain drs2, active compounds read low
  normalized growth: 1.01
S. cerevisiae deletion strains, locus YAL030W, strain snc1, active compounds read low
  normalized growth: 1
S. cerevisiae deletion strains, locus YBL061C, strain skt5, active compounds read low
  normalized growth: 1.02
S. cerevisiae deletion strains, locus YBR009C, strain hhf1, active compounds read low
  normalized growth: 1.02
S. cerevisiae deletion strains, locus YBR023C, strain chs3, active compounds read low
  normalized growth: 1.02
S. cerevisiae deletion strains, locus YBR171W, strain sec66, active compounds read low
  normalized growth: 1.02
S. cerevisiae deletion strains, locus YBR231C, strain swc5, active compounds read low
  normalized growth: 1.03
S. cerevisiae deletion strains, locus YBR279W, strain paf1, active compounds read low
  normalized growth: 1.02
S. cerevisiae deletion strains, locus YCL011C, strain gbp2, active compounds read low
  normalized growth: 1.02
S. cerevisiae deletion strains, locus YCL016C, strain dcc1, active compounds read low
  normalized growth: 1.01
S. cerevisiae deletion strains, locus YCL061C, strain MRC1, active compounds read low
  normalized growth: 1.01
S. cerevisiae deletion strains, locus YCL069W, strain vba3, active compounds read low
  normalized growth: 1.02
S. cerevisiae deletion strains, locus YCR088W, strain abp1, active compounds read low
  normalized growth: 1.01
S. cerevisiae deletion strains, locus YDL005C, strain med2, active compounds read low
  normalized growth: 1
S. cerevisiae deletion strains, locus YDL040C, strain nat1, active compounds read low
  normalized growth: 1.01
S. cerevisiae deletion strains, locus YDR001C, strain nth1, active compounds read low
  normalized growth: 1.02
S. cerevisiae deletion strains, locus YDR069C, strain doa4, active compounds read low
  normalized growth: 1.02
S. cerevisiae deletion strains, locus YDR137W, strain rgp1, active compounds read low
  normalized growth: 1.01
S. cerevisiae deletion strains, locus YDR159W, strain sac3, active compounds read low
  normalized growth: 1.02
S. cerevisiae deletion strains, locus YDR195W, strain ref2
  normalized growth: 1.01
S. cerevisiae deletion strains, locus YDR297W, strain sur2, active compounds read low
  normalized growth: 1.02
S. cerevisiae deletion strains, locus YDR334W, strain swr1, active compounds read low
  normalized growth: 1.01
S. cerevisiae deletion strains, locus YDR335W, strain msn5, active compounds read low
  normalized growth: 1.02
S. cerevisiae deletion strains, locus YDR392W, strain spt3, active compounds read low
  normalized growth: 0.958
S. cerevisiae deletion strains, locus YEL003W, strain gim4, active compounds read low
  normalized growth: 1.02
S. cerevisiae deletion strains, locus YEL037C, strain rad23, active compounds read low
  normalized growth: 1.02
S. cerevisiae deletion strains, locus YEL061C, strain CIN8 (second series), active compounds read low
  normalized growth: 1.01
S. cerevisiae deletion strains, locus YER015W, strain faa2, active compounds read low
  normalized growth: 1.01
S. cerevisiae deletion strains, locus YER016W, strain bim1, active compounds read low
  normalized growth: 1.01
S. cerevisiae deletion strains, locus YER111C, strain swi4, active compounds read low
  normalized growth: 1.02
S. cerevisiae deletion strains, locus YER155C, strain BEM2 (second series), active compounds read low
  normalized growth: 1.03
S. cerevisiae deletion strains, locus YFR010W, strain ubp6, active compounds read low
  normalized growth: 1.02
S. cerevisiae deletion strains, locus YGL167C, strain pmr1, active compounds read low
  normalized growth: 1.02
S. cerevisiae deletion strains, locus YGL173C, strain kem1, active compounds read low
  normalized growth: 1.01
S. cerevisiae deletion strains, locus YGL227W, strain vid30, active compounds read low
  normalized growth: 1.02
S. cerevisiae deletion strains, locus YGL240W, strain doc1, active compounds read low
  normalized growth: 1.04
S. cerevisiae deletion strains, locus YGL253W, strain hxk2, active compounds read low
  normalized growth: 1
S. cerevisiae deletion strains, locus YHR013C, strain ard1, active compounds read low
  normalized growth: 1.01
S. cerevisiae deletion strains, locus YHR027C, strain rpn1, active compounds read low
  normalized growth: 1.02
[1]
  normalized growth: 1.02
S. cerevisiae deletion strains, locus YHR079C, strain IRE1, active compounds read low
  normalized growth: 1.02
S. cerevisiae deletion strains, locus YHR142W, strain chs7, active compounds read low
  normalized growth: 1.01
S. cerevisiae deletion strains, locus YJL092W, strain hpr5, active compounds read low
  normalized growth: 1.02
S. cerevisiae deletion strains, locus YJL095W, strain BCK1 (second series), active compounds read low
  normalized growth: 1.02
S. cerevisiae deletion strains, locus YJL095W, strain BCK1, active compounds read low
  normalized growth: 0.978
S. cerevisiae deletion strains, locus YJL115W, strain asf1, active compounds read low
  normalized growth: 1.02
S. cerevisiae deletion strains, locus YJL129C, strain trk1, active compounds read low
  normalized growth: 1.01
S. cerevisiae deletion strains, locus YJL154C, strain vps35, active compounds read low
  normalized growth: 1.02
S. cerevisiae deletion strains, locus YJL164C, strain tpk1, active compounds read low
  normalized growth: 0.999
S. cerevisiae deletion strains, locus YJL166W, strain qcr8, active compounds read low
  normalized growth: 1.03
S. cerevisiae deletion strains, locus YJR066W, strain TOR1, active compounds read low
  normalized growth: 0.961
S. cerevisiae deletion strains, locus YKL160W, strain elf1, active compounds read low
  normalized growth: 1.02
S. cerevisiae deletion strains, locus YKR026C, strain gcn3, active compounds read low
  normalized growth: 1.02
S. cerevisiae deletion strains, locus YKR091W, strain srl3, active compounds read low
  normalized growth: 1.02
S. cerevisiae deletion strains, locus YLL001W, strain dnm1, active compounds read low
  normalized growth: 1.01
S. cerevisiae deletion strains, locus YLL026W, active compounds read low
  normalized growth: 1.02
S. cerevisiae deletion strains, locus YLL041C, strain sdh2, active compounds read low
  normalized growth: 1.02
S. cerevisiae deletion strains, locus YLR027C, strain aat2, active compounds read low
  normalized growth: 1.02
S. cerevisiae deletion strains, locus YLR113W, strain HOG1, active compounds read low
  normalized growth: 0.969
S. cerevisiae deletion strains, locus YLR221C, strain rsa3, active compounds read low
  normalized growth: 0.998
S. cerevisiae deletion strains, locus YLR258W, strain gsy2, active compounds read low
  normalized growth: 1.02
S. cerevisiae deletion strains, locus YLR262C, strain YPT6 (second series), active compounds read low
  normalized growth: 1.02
S. cerevisiae deletion strains, locus YLR320W, strain mms22, active compounds read low
  normalized growth: 1.01
S. cerevisiae deletion strains, locus YLR342W, strain FKS1, active compounds read low
  normalized growth: 1.03
S. cerevisiae deletion strains, locus YLR357W, strain rsc2, active compounds read low
  normalized growth: 1.03
S. cerevisiae deletion strains, locus YLR370C, strain arc18, active compounds read low
  normalized growth: 1.01
S. cerevisiae deletion strains, locus YLR384C, strain iki3, active compounds read low
  normalized growth: 1.02
S. cerevisiae deletion strains, locus YML120C, strain ndi1, active compounds read low
  normalized growth: 1.01
S. cerevisiae deletion strains, locus YMR058W, strain fet3, active compounds read low
  normalized growth: 1.02
S. cerevisiae deletion strains, locus YMR125W, strain sto1, active compounds read low
  normalized growth: 1.01
S. cerevisiae deletion strains, locus YMR129W, active compounds read low
  normalized growth: 1.02
S. cerevisiae deletion strains, locus YMR205C, strain PFK2, active compounds read low
  normalized growth: 1.02
S. cerevisiae deletion strains, locus YMR231W, strain pep5, active compounds read low
  normalized growth: 1.03
S. cerevisiae deletion strains, locus YNL071W, strain lat1, active compounds read low
  normalized growth: 1.02
S. cerevisiae deletion strains, locus YNL183C, strain NPR1, active compounds read low
  normalized growth: 0.96
S. cerevisiae deletion strains, locus YNL209W, strain ssb2, active compounds read low
  normalized growth: 1.01
S. cerevisiae deletion strains, locus YNL248C, strain rpa49, active compounds read low
  normalized growth: 1
S. cerevisiae deletion strains, locus YNL322C, strain KRE1 (second series), active compounds read low
  normalized growth: 1.02
S. cerevisiae deletion strains, locus YNR049C, strain mso1, active compounds read low
  normalized growth: 1.02
S. cerevisiae deletion strains, locus YOR001W, strain rrp6, active compounds read low
  normalized growth: 1.01
S. cerevisiae deletion strains, locus YOR070C, strain gyp1, active compounds read low
  normalized growth: 1.01
S. cerevisiae deletion strains, locus YOR080W, strain dia2, active compounds read low
  normalized growth: 1.02
S. cerevisiae deletion strains, locus YOR083W, strain WHI5, active compounds read low
  normalized growth: 1.02
S. cerevisiae deletion strains, locus YOR106W, strain vam3, active compounds read low
  normalized growth: 1.03
S. cerevisiae deletion strains, locus YOR231W, strain MKK1, active compounds read low
  normalized growth: 1.02
S. cerevisiae deletion strains, locus YOR265W, strain rbl2, active compounds read low
  normalized growth: 1.01
S. cerevisiae deletion strains, locus YOR270C, strain vph1, active compounds read low
  normalized growth: 1.05
S. cerevisiae deletion strains, locus YOR290C, strain snf2, active compounds read low
  normalized growth: 0.995
S. cerevisiae deletion strains, locus YPL051W, strain arl3, active compounds read low
  normalized growth: 1.03
S. cerevisiae deletion strains, locus YPL078C, strain atp4, active compounds read low
  normalized growth: 1.02
S. cerevisiae deletion strains, locus YPL106C, strain sse1, active compounds read low
  normalized growth: 1.03
S. cerevisiae deletion strains, locus YPL240C, strain hsp82, active compounds read low
  normalized growth: 1.01
S. cerevisiae deletion strains, locus YPL256C, strain CLN2, active compounds read low
  normalized growth: 1.02

## O=C(NC(Cc1ccccc1)C(=O)CCl)OCc1ccccc1 (stereo unspecified)
S. cerevisiae deletion strains, locus YAL040C, strain CLN3, active compounds read low
  normalized growth: 1.03
S. cerevisiae deletion strains, locus YCL061C, strain MRC1 (second series), active compounds read low
  normalized growth: 0.979
S. cerevisiae deletion strains, locus YDR363W, strain ESC2, active compounds read low
  normalized growth: 1.02
S. cerevisiae deletion strains, locus YER002W, strain NOP16, active compounds read low
  normalized growth: 0.549 (active)
[2]
  normalized growth: 0.98
[3]
  normalized growth: 0.28 (active)
[4]
  normalized growth: 0.913
S. cerevisiae deletion strains, locus YNL175C, strain NOP13, active compounds read low
  normalized growth: 0.707 (active)
S. cerevisiae deletion strains, locus YNL197C, strain WHI3, active compounds read low
  normalized growth: 0.874 (active)
S. cerevisiae deletion strains, locus YNL224C, strain SQS1, active compounds read low
  normalized growth: 0.784 (active)
[5]
  normalized growth: 0.999
S. cerevisiae deletion strains, locus YOR083W, strain WHI5 (second series), active compounds read low
  normalized growth: 0.687 (active)
[6]
  normalized growth: 0.992

## COc1ccccc1NC(=O)NCCSCc1ccccc1Cl
S. cerevisiae deletion strains, locus YAL013W, strain DEP1, active compounds read low
  normalized growth: 0.979
S. cerevisiae deletion strains, locus YBR229C, strain ROT2, active compounds read low
  normalized growth: 0.981
S. cerevisiae deletion strains, locus YDL101C, strain DUN1, active compounds read low
  normalized growth: 1.03
S. cerevisiae deletion strains, locus YDL134C, strain PPH21, active compounds read low
  normalized growth: 0.978
S. cerevisiae deletion strains, locus YDR150W, strain NUM1, active compounds read low
  normalized growth: 0.968
S. cerevisiae deletion strains, locus YEL061C, strain CIN8, active compounds read low
  normalized growth: 0.983
[2]
  normalized growth: 0.993
[3]
  normalized growth: 0.984
[1]
  normalized growth: 0.877
S. cerevisiae deletion strains, locus YHR087W, strain rtc3, active compounds read low
  normalized growth: 0.976
S. cerevisiae deletion strains, locus YJL187C, strain SWE1, active compounds read low
  normalized growth: 1.01
S. cerevisiae deletion strains, locus YJR043C, strain POL32, active compounds read low
  normalized growth: 1.01
[4]
  normalized growth: 1.01
S. cerevisiae deletion strains, locus YLR039C, strain RIC1, active compounds read low
  normalized growth: 0.887
S. cerevisiae deletion strains, locus YLR058C, strain SHM2 (second series), active compounds read low
  normalized growth: 1
S. cerevisiae deletion strains, locus YLR085C, strain ARP6, active compounds read low
  normalized growth: 1.07
S. cerevisiae deletion strains, locus YLR262C, strain YPT6, active compounds read low
  normalized growth: 0.931
S. cerevisiae deletion strains, locus YML094W, strain GIM5, active compounds read low
  normalized growth: 0.963
S. cerevisiae deletion strains, locus YMR219W, strain ESC1, active compounds read low
  normalized growth: 0.988
S. cerevisiae deletion strains, locus YMR263W, strain SAP30, active compounds read low
  normalized growth: 1.01
S. cerevisiae deletion strains, locus YNL153C, strain GIM3, active compounds read low
  normalized growth: 1.01
S. cerevisiae deletion strains, locus YNL298W, strain CLA4 (second series), active compounds read low
  normalized growth: 0.974
[5]
  normalized growth: 0.985
S. cerevisiae deletion strains, locus YNR030W, strain Alg12, active compounds read low
  normalized growth: 0.971
S. cerevisiae deletion strains, locus YOL006C, strain TOP1, active compounds read low
  normalized growth: 0.954
S. cerevisiae deletion strains, locus YPL055C, strain LGE1, active compounds read low
  normalized growth: 0.927
[6]
  normalized growth: 1.04
S. cerevisiae deletion strains, locus YPR135W, strain CTF4, active compounds read low
  normalized growth: 0.88
S. cerevisiae strains, strain wild type, active compounds read low
  normalized growth: 0.978

Source: PubChem BioAssay AID1159580 (chemical genetic matrix, 2015)
